Data taken from PubChem BioAssay (NCATS).
Inconclusive results are not listed. The source made the active and inactive calls. Unless noted, calls come from the whole dose curve; as a rule, active = well fitted curve in either direction with a large enough effect (not every such curve was filed as active); inconclusive = small, poorly fitted or top-dose-only effect, or another doubt; inactive = flat fitted curve, though single readings scatter.

Assays:
[1] = target: Lysosomal acid glucosylceramidase (Homo sapiens) (UniProt P04062); assay: Glucocerebrosidase-p2 (AID 348; in the data active = potency below about 10 µM; note: potency is the fitted concentration of half-maximal effect); conditions: purified GBA, blue fluorogenic substrate, 40 min
Sequence of Lysosomal acid glucosylceramidase (Homo sapiens) (P04062 whole entry, looked up): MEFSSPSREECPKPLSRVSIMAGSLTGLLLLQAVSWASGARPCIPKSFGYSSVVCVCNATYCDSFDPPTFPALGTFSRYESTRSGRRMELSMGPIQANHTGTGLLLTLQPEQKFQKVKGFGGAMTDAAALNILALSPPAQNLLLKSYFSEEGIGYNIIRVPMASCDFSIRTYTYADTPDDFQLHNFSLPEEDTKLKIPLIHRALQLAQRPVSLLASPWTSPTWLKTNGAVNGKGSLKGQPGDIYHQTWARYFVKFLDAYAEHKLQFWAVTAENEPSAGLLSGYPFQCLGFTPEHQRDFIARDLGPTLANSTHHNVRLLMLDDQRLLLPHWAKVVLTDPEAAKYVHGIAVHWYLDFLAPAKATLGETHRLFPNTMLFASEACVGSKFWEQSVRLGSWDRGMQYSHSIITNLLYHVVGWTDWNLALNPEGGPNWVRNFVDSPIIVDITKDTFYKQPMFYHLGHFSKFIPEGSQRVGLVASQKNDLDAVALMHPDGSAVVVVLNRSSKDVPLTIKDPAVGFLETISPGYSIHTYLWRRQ
In short: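 Compounds titrated from 0.6 nM upwards against 0.2 nM enzyme in pH 5.9 citric acid/KH2PO4, taurocholate, tween-20; blue fluorogenic substrate 80 uM, 40 min room temperature, stopped and read Ex 365/Em 440 for AC50.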

[2] = target: Cytochrome P450 1A2 (Homo sapiens) (UniProt P05177); assay: p450-cyp1a2 (AID 410; calls by dose curve;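 note: -100% = full effect of reference inhibitor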); conditions: recombinant CYP1A2, luciferin-ME demethylation, luminescence; series mostly up to 11.4 µM
Sequence of Cytochrome P450 1A2 (Homo sapiens) (P05177 whole entry, looked up): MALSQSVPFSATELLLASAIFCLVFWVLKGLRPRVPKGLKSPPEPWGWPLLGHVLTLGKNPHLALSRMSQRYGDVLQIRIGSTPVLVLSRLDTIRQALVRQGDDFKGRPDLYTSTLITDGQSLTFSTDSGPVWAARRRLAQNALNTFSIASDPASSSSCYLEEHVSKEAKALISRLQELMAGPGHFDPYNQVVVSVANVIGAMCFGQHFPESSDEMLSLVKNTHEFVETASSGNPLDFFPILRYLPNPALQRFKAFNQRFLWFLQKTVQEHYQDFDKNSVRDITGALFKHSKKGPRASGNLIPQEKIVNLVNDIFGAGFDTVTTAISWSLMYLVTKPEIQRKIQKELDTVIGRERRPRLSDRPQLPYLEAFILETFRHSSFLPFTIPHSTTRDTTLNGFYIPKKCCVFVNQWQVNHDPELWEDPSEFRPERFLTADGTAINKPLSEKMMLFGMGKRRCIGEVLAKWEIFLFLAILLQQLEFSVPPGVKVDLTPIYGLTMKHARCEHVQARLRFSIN
In short: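 Human CYP1A2 (20nM) demethylated Luciferin-ME at its Km (100uM) in 100mM KPO4. After 10 min compound preincubation, NADPH regeneration ran the reaction 60 min at room temperature. Luciferin was read by luminescence, normalized to 57 uM furafylline.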

[3] = NFAT Signaling Pathway (AID 444); conditions: Jurkat NFAT-bla M1, carbachol, beta-lactamase ratio, 5 h; at 7.69 µM (top of the series) unless noted;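 note: carbachol stimulus at about its EC50 of 1 µM final; % is set by controls: 0 for no effect and ±100 for the full control effect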
In short: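 Read-out: CCF4 FRET ratio (460 nm/530 nm) after 1 h RT dye loading, used for %activity and AC50 from titration series. Cells: Jurkat NFAT-β-lactamase/M1 line, treated with compound plus 1 uM carbachol for 5 h, 37 °C.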

[4] = Stat Signaling Pathway (AID 446); conditions: ME-180 SIE beta-lactamase reporter, IL-6 stimulated, 5 h; at 7.69 µM (top of the series) unless noted;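 note: ME-180 cervical cancer cells given 40 pM IL-6 alongside compound; SIE-controlled beta-lactamase reporter measured as 460/530 nm FRET emission ratio; % is set by controls: 0 for no effect and ±100 for the full control effect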
In short: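 ME-180 SIE-bla cells; overnight plating; cpd + IL-6 40 pM, 5 h, 37 C; LiveBLAzer 2.5 h RT; 460/530 nm emission ratio. Normalized to 300 pM IL-6 and 125 nM JAK inhibitor controls.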

[5] = target: Glucocorticoid receptor (Homo sapiens) (UniProt P04150); assay: GR-GFP Redistribution (AID 450;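 active = compounds whose dose series gives a full or clear partial fitted curve of increased nuclear translocation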; note: potency is the fitted concentration of half-maximal effect); conditions: U2OS GR-GFP nuclear translocation, laser cytometry, 2 h
Sequence of Glucocorticoid receptor (Homo sapiens) (P04150 whole entry, looked up, the tested form may be a part): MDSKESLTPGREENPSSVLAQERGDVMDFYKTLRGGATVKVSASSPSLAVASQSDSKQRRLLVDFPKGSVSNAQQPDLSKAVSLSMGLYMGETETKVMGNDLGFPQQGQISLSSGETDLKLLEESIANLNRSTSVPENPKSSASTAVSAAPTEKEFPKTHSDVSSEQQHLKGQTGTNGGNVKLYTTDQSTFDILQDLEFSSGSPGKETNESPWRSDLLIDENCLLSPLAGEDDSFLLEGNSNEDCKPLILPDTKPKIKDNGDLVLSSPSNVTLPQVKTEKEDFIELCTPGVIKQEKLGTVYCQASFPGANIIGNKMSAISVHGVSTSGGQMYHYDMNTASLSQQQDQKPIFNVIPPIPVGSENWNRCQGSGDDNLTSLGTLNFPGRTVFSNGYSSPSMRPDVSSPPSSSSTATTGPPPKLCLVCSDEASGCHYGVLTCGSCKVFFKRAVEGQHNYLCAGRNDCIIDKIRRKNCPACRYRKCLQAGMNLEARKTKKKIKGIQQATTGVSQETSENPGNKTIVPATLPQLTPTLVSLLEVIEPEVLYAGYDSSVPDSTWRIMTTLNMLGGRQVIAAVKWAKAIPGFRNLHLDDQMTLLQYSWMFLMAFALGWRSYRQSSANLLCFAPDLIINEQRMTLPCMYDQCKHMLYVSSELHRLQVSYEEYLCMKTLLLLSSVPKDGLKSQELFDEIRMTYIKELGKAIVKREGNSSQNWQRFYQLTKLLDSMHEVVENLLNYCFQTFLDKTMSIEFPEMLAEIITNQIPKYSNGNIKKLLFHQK

[6] = target: Glucocorticoid receptor (Homo sapiens) (UniProt P04150); assay: GR-EFC Redistribution (AID 451; calls by dose curve; note: potency is the fitted concentration of half-maximal effect); conditions: CHO-K1 GR-EFC translocation, beta-gal luminescence, 2 h
In short: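 Translocation of GR-ED fusion to nuclear EA restores b-gal, read by luminescence after 1 h room-temperature detection. Engineered CHO-K1 biosensor cells, 1,000/well, exposed 2 h at 37 C to titrations up to 46 uM final.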

[7] = target: Mitogen-activated protein kinase 10 (Mus musculus) (UniProt Q61831); assay: JNK3 AlphaScreen Assay (AID 530); conditions: JNK3 lysate, c-Jun phosphorylation; series mostly up to 11.4 µM;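 note: kinase came from lysate of stimulated human HepG2 cells; signal reports phosphorylation of biotinylated GST-cJun 1-79 at Ser73 with 10 µM ATP; % is set by controls: 0 for no effect and ±100 for the full control effect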
In short: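 Room-temperature AlphaScreen kinase assay; pre-activated HepG2 lysate as JNK3 source, biotin-GST-cJun(1-79) substrate, 10 uM ATP, compound 15 min preincubation.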

[8] = target: 3',5'-cyclic-AMP phosphodiesterase 4B (Homo sapiens) (UniProt Q07343); assay: qHTS Assay for Inhibitors of PDE-IV (AID 607; active = well fitted activation curve with a large enough effect in the main read-out, with a control signal flat, not every such curve was filed as active; note: % of control where 0% means no effect); conditions: HEK293 ACTOne CNG channel cells, membrane potential fluorescence; series mostly up to 22.9 µM
Sequence of 3',5'-cyclic-AMP phosphodiesterase 4B (Homo sapiens) (Q07343 whole entry, looked up): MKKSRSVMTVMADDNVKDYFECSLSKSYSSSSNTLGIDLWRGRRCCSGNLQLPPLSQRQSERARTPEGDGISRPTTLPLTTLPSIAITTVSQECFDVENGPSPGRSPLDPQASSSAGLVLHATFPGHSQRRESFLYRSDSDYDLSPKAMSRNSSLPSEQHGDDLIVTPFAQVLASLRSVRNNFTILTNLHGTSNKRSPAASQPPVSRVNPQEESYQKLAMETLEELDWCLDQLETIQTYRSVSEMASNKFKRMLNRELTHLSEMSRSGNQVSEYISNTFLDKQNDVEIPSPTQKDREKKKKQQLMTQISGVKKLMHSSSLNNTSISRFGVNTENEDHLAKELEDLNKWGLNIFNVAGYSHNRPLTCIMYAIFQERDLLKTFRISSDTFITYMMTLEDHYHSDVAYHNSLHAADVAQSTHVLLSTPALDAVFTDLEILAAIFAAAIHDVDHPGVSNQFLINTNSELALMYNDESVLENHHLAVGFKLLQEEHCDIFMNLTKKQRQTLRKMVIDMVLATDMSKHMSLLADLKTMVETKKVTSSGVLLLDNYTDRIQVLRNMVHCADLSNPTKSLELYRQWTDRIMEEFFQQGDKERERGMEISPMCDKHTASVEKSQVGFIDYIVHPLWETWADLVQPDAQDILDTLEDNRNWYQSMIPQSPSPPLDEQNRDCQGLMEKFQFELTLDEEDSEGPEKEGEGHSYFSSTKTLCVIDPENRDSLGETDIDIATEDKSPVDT
In short: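 ACTOne HEK293 cells carry a modified cAMP-gated CNG channel and express endogenous PDE4; plated 1000 cells/well, compounds up to 22.9 uM final. Membrane-potential dye fluorescence (ex 535/em 590) was read; parental cells received 10 uM forskolin + 100 uM RO 20-1724.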

Cc1nnc(S(=O)(=O)c2ccc(N=Nc3c(N)nc(N)nc3N)cc2)s1
inactive: Potency [1] > 11.4 µM | activity change, negative = inhibition [2] -10.2% [at 2.29 µM] | activity change, negative = inhibition [3] 7.42% | activity, negative = inhibition [4] -3.59% | Potency [5] > 46 µM | Potency [6] > 9.22 µM | Potency [7] | Potency [8]

Cc1ccc(S(=O)(=O)Oc2cc(N)c3c(n2)CCC3)cc1
inactive: Potency [1] > 11.4 µM | activity change, negative = inhibition [2] -19.4% [at 2.29 µM] | activity change, negative = inhibition [3] 9.71% | activity, negative = inhibition [4] -5.99% | Potency [5] > 46 µM | Potency [6] > 9.22 µM | Potency [7] | Potency [8]

CCCCNN
inactive: Potency [1] > 11.4 µM | activity change, negative = inhibition [2] -6.5% [at 2.29 µM] | activity change, negative = inhibition [3] 9.69% | activity, negative = inhibition [4] 4.29% | Potency [5] > 46 µM | Potency [6] > 9.22 µM | Potency [7] | Potency [8]
